About 4,800 (1.3%) of roughly 370,000 compounds were called active.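 The calls were made as follows: active = inhibition above about 21% made by adding two undisclosed values (limit read from the data); inactive = the rest.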 Many of the other results were omitted from the sample, so actives are more common in it than they were.
Target: Protein arginine N-methyltransferase 1 (Homo sapiens) (UniProt Q99873)
Test: human PRMT1 activity-probe blockers – biochemical, fluorescence polarization, primary screen (AID 652257)
Conditions: recombinant PRMT1, activity-based probe fluorescence polarization; at 2.79 µM; stronger effect = higher value

Sequence of Protein arginine N-methyltransferase 1 (Homo sapiens) (Q99873 whole entry, looked up): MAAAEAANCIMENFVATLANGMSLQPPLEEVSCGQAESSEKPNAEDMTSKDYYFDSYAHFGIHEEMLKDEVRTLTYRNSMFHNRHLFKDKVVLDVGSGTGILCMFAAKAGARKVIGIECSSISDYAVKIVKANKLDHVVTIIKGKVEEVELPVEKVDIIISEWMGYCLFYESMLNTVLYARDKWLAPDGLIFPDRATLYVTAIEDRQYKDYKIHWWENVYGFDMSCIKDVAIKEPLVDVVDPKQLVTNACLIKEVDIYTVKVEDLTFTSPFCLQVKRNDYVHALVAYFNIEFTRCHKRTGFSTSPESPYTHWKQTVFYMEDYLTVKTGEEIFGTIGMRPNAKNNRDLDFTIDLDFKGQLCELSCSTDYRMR

inhibition, active:
O=C(O)c1ccccc1CSc1nc2ccccc2s1 40.8%
O=C(CCNC(=O)c1ccccc1)NN=Cc1ccc(Br)o1 24.6%
NC(=S)NN=Cc1ccc(OC(=O)COc2cc(Cl)c(Cl)cc2Cl)cn1 47.2%
COc1ccc(N2C(=O)/C(=C\c3ccco3)N=C2SCC(N)=O)cc1Cl 25.5%
O=C1CC(N2CCN(c3ccc(F)cc3)CC2)C(=O)N1c1ccccc1 (stereo not drawn) 21.5%
CN1C(=O)c2cccc3c(N)ccc(c23)C1=O 183%
Cc1cc(C(=O)NN=C/C=C/c2ccco2)n[nH]1 39.4%
CC(C)(C)c1nnc2sc(SCC(O)=C(C#N)c3nc4ccccc4[nH]3)nn2c1=O 21.6%
Cc1ccc(-c2nn(-c3ccccc3)cc2CN(Cc2ccccc2)C(=O)CCC(=O)O)o1 30.5%
Nc1ccc2nc3c(=O)[nH]c(=S)[nH]c3nc2c1 129%
O=C1CCCCC1Sc1ccc(Cl)cc1[N+](=O)[O-] (stereo not drawn) 48.8%
COc1ccc(OCC(=O)Nc2nnc(-c3ccco3)s2)cc1 22.1%
Cc1sc(NC(=O)C2C3CCC(O3)C2C(=O)O)c(C(=O)OC(C)C)c1-c1ccc(Cl)cc1 (stereo not drawn) 22.5%
CCCn1c(C(Cc2ccccc2)NC(=O)COC)nc2ccccc21 (stereo not drawn) 21.6%
N#Cc1c(N2CCCCC2)nc(N)c2c(N)nc(SCC(=O)O)cc12 29.1%
Cc1cc(NC(=O)C(C)SCC(=O)Nc2cccc(S(=O)(=O)N3CCCCCC3)c2)no1 (stereo not drawn) 71.1%
O=S(=O)(O)c1cc2onnc2c2ccccc12 40.6%
CN(C)S(=O)(=O)c1cccc(-c2nn(-c3ccccc3)cc2/C=C2\SC(=S)N(CC(=O)O)C2=O)c1 28.2%
Cc1sc2nc(CSCC(=O)NC3CCCCC3)[nH]c(=O)c2c1C 22.1%

inhibition, inactive:
O=C(NCc1ccc(Cl)cc1)C1CCCN(c2nc3ccccc3o2)C1 (stereo not drawn) 4.6%
CCOC(=O)[C@]12CCCC3=C1N(CCC3)C(=O)[C@@H](CC(=O)NCc1cccs1)C2 1.5%
CCOCc1c(C(=O)N2CCN(Cc3ccc(Br)s3)CC2)oc2ccccc12 -1.1%
O=C(C1CCCN1S(=O)(=O)c1ccccc1)N1CCc2ccccc2C1 (stereo not drawn) -6.97%
Cc1ccc(Cc2c(-c3ccc(Cl)cc3)nc3c4ccccc4ccn23)cc1 -0.73%
CC(=O)NC(CC(=O)Nc1nc(-c2ccccc2)c(C(C)=O)s1)c1ccccc1 (stereo not drawn) 1.97%
c1ccc2c(c1)CSc1sccc1C2=C1CCNCC1 -3.7%
Cc1ccc(S(=O)(=O)NC(=O)N2CCCC(C)(C)C2)cc1 -1.8%
COc1ccccc1CN(C)C(=O)C1(c2ccc(Cl)cc2)CC1 -2.06%
Cc1nc(SCC(=O)NC2CCCC2)[nH]c(=O)c1C 1.36%
CC(CCN1CCC(C(O)(c2ccccc2)c2ccccc2)CC1)Oc1ccc(Cl)cc1 (stereo not drawn) 0.54%
COc1ccc(Cn2cc(CN3[C@@H](CC(C)C)COc4cc(Br)ccc4S3(=O)=O)nn2)cc1 -4.17%
Cc1ccccc1S(=O)(=O)NC(=O)C1(C)CCN1C(=O)C1(c2ccccc2)CCCC1 (stereo not drawn) 0.03%
S=c1[nH]c2ccccc2c2ccccc12 13.6%
C=CCn1c(N)cc(=O)nc1SCC(=O)Nc1cccc2ccccc12 -1.49%
COc1cc(NC(=O)CSC(=S)N2CCCC2)c(OC)cc1Cl 8.65%
Cc1ccccc1-c1nc(CS(=O)(=O)CC(=O)NC(C)c2ccccc2)c(C)o1 (stereo not drawn) -4.8%
COc1ccc(C(=O)NC(=O)CSc2nnc(-c3ccco3)n2-c2ccccc2)cc1 4.1%
C/C(CC(=O)N1CCN(C=O)CC1)=N\NC(=O)c1ccc(Br)cc1 2.11%
COC(=O)[C@]12C[C@H](CC(=O)N3CCOCC3)C(=O)N(Cc3ccc(Cl)cc3Cl)C1=C[C@H](COCc1ccccc1)O[C@@H]2C 2.19%
CCOC(=O)N1CCN(C(=O)CSc2nnc(-c3c[nH]c4ccccc34)n2CCOC)CC1 -1.98%
COCCNC(=O)C(c1ccc(C)cc1)N(C(=O)CCC(=O)Nc1ccccn1)c1cccc(C)c1 (stereo not drawn) -0.11%
C[C@@H]1CN([C@@H](C)CO)C(=O)c2cccc(NC(=O)Nc3cccc4ccccc34)c2O[C@H]1CN(C)S(=O)(=O)c1ccccc1F -7.41%
CCOC(=O)[C@]12CCCC3=C1N(CCC3)C(=O)[C@@H](CC(=O)NCC13CC4CC(CC(C4)C1)C3)C2 -3.58%
O=C(NCc1cccs1)C1CCN(S(=O)(=O)c2ccccc2[N+](=O)[O-])CC1 -2.52%
Cc1ccc(C(=O)N(Cc2ccccn2)CC2CCCO2)cc1 (stereo not drawn) -2.09%
C=CCn1c2c(c3ccccc31)CCC2 0.09%
CC(C)N(Cc1nnc(-c2ccccc2Br)o1)C(=O)c1cc(Cl)nc2ccccc12 -5.25%
C=CCN(Cc1ccc2c(c1)OCO2)C(C#CC1CC1)C(C)(C)C (stereo not drawn) 1.88%
CN[C@H]1C[C@H]2c3[nH]c4c(-c5ccccc5)cccc4c3CCN2C(=O)[C@H]1[C@H](C)O 6.14%
CC1(C(=O)NCc2ccc3c(c2)OCO3)CCN1CCc1ccccc1 (stereo not drawn) -4.72%
CCN(CC)C(=O)c1nc[nH]c1C(=O)N(C)Cc1ccccc1 0.76%
Cc1cc(S(=O)(=O)NC2CCCC2)ccc1-n1cnnn1 3.87%
Cc1n[nH]c(=O)c2c(NC(=O)COC(=O)c3ncc(Cl)c(Cl)c3Cl)oc(C)c12 7.67%
Cc1ccc(N/N=C2\COC(C)(C)CC2=O)cc1 -2.4%
O=C(COc1ccc(Cl)cc1[N+](=O)[O-])N1CCCCC1 -4.9%
CCCOc1ccc(Oc2c(Cl)cnn(Cc3cccc4ccccc34)c2=O)cc1 1.97%
Cn1c(SCC(=O)N2CCCc3ccccc32)nc2ccccc2c1=O 0.04%
COC(=O)[C@]1(C#N)CC(=O)N(CC2CCCCC2)[C@@H]1c1ccccc1 -3.09%
COC(=O)[C@@]12CCCCC=C1N(CCc1ccc(Cl)cc1)C(=O)[C@H]2CC(=O)NCc1ccc(OC)c(OC)c1 1.14%
COc1ccc(Cl)cc1-c1cc(C(=O)Nc2cc(OC)c(OC)c(OC)c2)[nH]n1 -1.28%
CCOc1cc(/C=N/n2cnnc2)c(Br)cc1O 4.53%
O=S(=O)(Nc1n[nH]c(C(F)(F)F)n1)c1ccccc1 -0.91%
CCC(=O)OCCCN1C(=O)CCC12CCC(c1ccccc1)CC2 (stereo not drawn) 0.61%
Cc1ccc(C)c(NC(=O)CCS(=O)(=O)c2ccccc2)c1 10%
Cc1cc(C(=O)Nc2ccc(C)c(S(=O)(=O)N3CCOCC3)c2)c2ccccc2n1 0.88%
COc1ccc([N+](=O)[O-])cc1NC(=O)COC(=O)/C=C/c1ccco1 5.77%
CCOC(=O)c1ccccc1NC(=O)CSc1nc2c(sc(=S)n2CC)c(=O)[nH]1 19%
CSc1ccc(/C=N/N2CCN(Cc3ccccc3Cl)CC2)cc1 1.95%
Cc1ccc(C(=O)OCC(=O)NC2CCCCCCC2)cc1C -2.13%
CN(C)[C@H]1CCN(c2cccc3c2S(=O)(=O)N2CC[C@H](C2)O3)C1 0.28%
CCN1C(=O)[C@H]2[C@@H](c3ccccc3)N[C@]3(CCCN(Cc4ccc(C)cc4)C3=O)[C@H]2C1=O -1.43%
CCN(C(=O)c1ccc(Br)cc1)c1ccccc1 -3.92%
COCCN1C(=O)C(=O)/C(=C(/O)c2ccc(S(=O)(=O)N3CCOCC3)cc2)C1c1ccc(OC)c(OC)c1 (stereo not drawn) 4.25%
O=C(Nc1ccnn1C1CCN(C/C=C/c2ccc(F)cc2)CC1)C1CCCC1 -2.06%
CCOC(=O)[C@]12CCCC3=C1N(CCC3)C(=O)[C@@H](CC(=O)N1CCSCC1)C2 -9.78%
COc1ccc(C(=O)CSc2nnc(-c3cnccn3)n2-c2ccc(C)cc2)cc1 -1.24%
CC(C)NC(=O)C(c1ccc(F)cc1)N(C(=O)CCC(=O)Nc1ccccn1)c1ccccc1F (stereo not drawn) -0.59%
CCc1ccccc1NC(=S)N(CCN1CCCCCC1)Cc1ccco1 -6.03%
CCOc1ccc(N(C)Cc2cc(=O)oc3ccc(OC)cc23)cc1 -2.23%
O=C(NCCN1C(=O)S/C(=C\c2cccnc2)C1=O)c1ccc(S(=O)(=O)N2CCCC2)cc1 4.69%
Cc1ccc(-c2nc(C3CCCN(S(=O)(=O)c4ccc(Br)s4)C3)no2)cc1 (stereo not drawn) 3.15%
CCOc1ccc(-c2nc(C)sc2CC(=O)O)cc1 4.47%
COc1ccc(C(C#N)Nc2ccccc2C)cc1 (stereo not drawn) 1.86%
O=C(O)CCC(=O)N(Cc1ccccc1)Cc1ccccc1 -4.57%
C=CCN(C)CC#Cc1ccccc1 -2.36%
c1csc(-c2nnc(SCc3nc4ccccc4[nH]3)o2)c1 -6.14%
Cc1cc(=O)cc(C)[nH]1 -3.92%
CC(C)N1CCCCC(NC(=O)C(C)(C)C)C1=O (stereo not drawn) -1.77%
